# Results filed as inconclusive are left out. A call without a number means that no potency is given here. More than one record can exist for a structure, and the calls need not agree. The source made the active and inactive calls. Unless noted, the call rests on the fitted dose curve; in most records, active means well fitted curve in the direction sought with a large enough effect in the repeat runs; inconclusive means weak or mixed curves; inactive means no such curve, though single readings can be large; an effect the other way counts as inactive or inconclusive.
# Assays:
# [1] = qHTS assay to identify small molecule antagonists of the thyroid receptor (TR) signaling pathway - cell viability counter screen (AID 743064); further: nearly all actives have a fitted effect of over 50% in size
# How it was run: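 In-well cytotoxicity read by CellTiter-Fluor (30 min, 37 C) following 23.5 h exposure of GH3 cells bearing a TRE-luciferase sensor. Compounds were added alongside 1 nM (final) T3 to drive TR transactivation.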
# [2] = qHTS assay to identify small molecule antagonists of the thyroid receptor (TR) signaling pathway (AID 743065); further: series mostly up to about 70 µM; nearly all actives have a fitted effect of over 55% in size
# How it was run: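 Antagonism measured as loss of luciferase signal in GH3 cells stably carrying a TRE-luciferase reporter, co-treated with compound and T3 (1 nM final) for 23.5 h at 37 C. Viability was read in the same well by CellTiter-Fluor.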
# [3] = tested on: thyroid hormone receptor (rat, GH3 cells); assay: qHTS assay to identify small molecule agonists of the thyroid receptor (TR) signaling pathway (AID 743066; calls by dose curve)
# [4] = molecular target: Estrogen receptor (Homo sapiens) (UniProt P03372); assay: qHTS assay to identify small molecule antagonists of the estrogen receptor alpha (ER-alpha) signaling pathway (AID 743069; active means well fitted curve in the direction sought with a large enough effect in the signal ratio in the repeat runs, not every such curve was filed as active; the % refers to the signal ratio)
# How it was run: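 Antagonist mode: compounds in DMSO were co-added with 17beta-estradiol to ER-alpha-bla HEK293 cells (2% charcoal-stripped serum) and left 18 h at 37C. Reporter inhibition was measured as FRET fluorescence after 2 h LiveBLAzer substrate at room temperature.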
# [5] = qHTS assay to identify small molecule antagonists of the estrogen receptor alpha (ER-alpha) signaling pathway - cell viability counter screen (AID 743074; calls by dose curve;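 further: HEK293 cells carrying ER-alpha-UAS-bla reporter stimulated with 17beta-estradiol; nearly all actives have a fitted effect of over 45% in size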)
# [6] = molecular target: Estrogen receptor (Homo sapiens) (UniProt P03372); assay: qHTS assay to identify small molecule agonists of the estrogen receptor alpha (ER-alpha) signaling pathway (AID 743075; calls by dose curve;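 further: HEK293 GripTite cells with ER-alpha and UAS-driven beta-lactamase reporter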)
# [7] = qHTS assay to identify small molecule antagonists of the estrogen receptor alpha (ER-alpha) signaling pathway using the BG1 cell line (AID 743080; calls by dose curve;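 further: BG1 cells stimulated with 17beta-estradiol alongside compound; series mostly up to about 70 µM; nearly all actives have a fitted effect of over 25% in size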)
# How it was run: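 Seeding, 24 h rest, compound transfer from DMSO, 17beta-estradiol addition, 21.5 h incubation, CellTiter-Fluor (30 min, 37 C), then ONE-Glo (30 min, room temperature): this sequence was run on BG1-Luc-4E2 reporter cells.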
# [8] = qHTS assay to identify small molecule antagonists of the estrogen receptor alpha (ER-alpha) signaling pathway using the BG1 cell line - cell viability counter screen (AID 743081);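 further: compound given together with 17beta-estradiol as the ER stimulus; series mostly up to about 70 µM; nearly all actives have a fitted effect of over 45% in size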
# Aromatase (Homo sapiens) = Aromatase (Homo sapiens) (UniProt P11511); assay: qHTS assay to identify aromatase inhibitors (AID 743083); further: series mostly up to about 70 µM; nearly all actives have a fitted effect of over 55% in size
# [9] = qHTS assay to identify aromatase inhibitors - cell viability counter screen (AID 743084);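 further: cells stimulated with testosterone during compound exposure; nearly all actives have a fitted effect of over 55% in size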
# [10] = molecular target: Aryl hydrocarbon receptor (Homo sapiens) (UniProt P35869); assay: qHTS assay to identify small molecule that activate the aryl hydrocarbon receptor (AhR) signaling pathway (AID 743085); further: nearly all actives have a fitted effect of over 15% in size; further: potency means the concentration at half of the fitted maximal effect;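 on activation: HG2L7.5c1 human HepG2 liver cells with stably integrated DRE-driven firefly reporter; series mostly up to about 70 µM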
# How it was run: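 Luminescence (ONE-Glo) from a dioxin-responsive-element luciferase reporter in HG2L7.5c1 HepG2 cells after 24 hr compound exposure at 37C; viability measured by CellTiter-Fluor fluorescence beforehand.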
# [11] = qHTS assay to identify small molecule that activate the aryl hydrocarbon receptor (AhR) signaling pathway - cell viability counter screen (AID 743086);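 further: HepG2 liver cells carrying the AhR DRE luciferase reporter; series mostly up to about 70 µM; nearly all actives have a fitted effect of over 45% in size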
# How it was run: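 Cytotoxicity counter screen: CellTiter-Fluor signal (30 min, 37 C) in 4000 HepG2 cells/well carrying the DRE-luciferase reporter, following 24 h compound exposure at 37 C.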
# [12] = molecular target: Peroxisome proliferator-activated receptor gamma (Homo sapiens) (UniProt P37231); assay: qHTS assay to identify small molecule agonists of the peroxisome proliferator-activated receptor gamma (PPARg) signaling pathway (AID 743094; active means well fitted activation curve with a large enough effect in the signal ratio in the repeat runs, not every such curve was filed as active; the % refers to the signal ratio)
# How it was run: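 Cells from the PPARg UAS-bla HEK293H line are plated and incubated 5 h at 37C. Compounds in DMSO are pinned in and left 17 h at 37C. LiveBLAzer B/G substrate is then added for 1 h at room temperature before fluorescence is measured.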
# [13] = molecular target: Peroxisome proliferator-activated receptor gamma (Homo sapiens) (UniProt P37231); assay: qHTS assay to identify small molecule antagonists of the peroxisome proliferator-activated receptor gamma (PPARg) signaling pathway (AID 743191; calls by dose curve; further: series mostly up to about 63 µM; nearly all actives have a fitted effect of over 30% in size)
# How it was run: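 Beta-lactamase reporter under UAS control in HEK293H PPARg-bla cells; compound treatment 17 h at 37C. Read-out: fluorescence intensity after 1 h room-temperature incubation with LiveBLAzer B/G FRET substrate.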
# [14] = qHTS assay to identify small molecule antagonists of the peroxisome proliferator-activated receptor gamma (PPARg) signaling pathway - cell viability counter screen (AID 743194); further: nearly all actives have a fitted effect of over 55% in size
# How it was run: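 Viability was measured as CellTiter-Glo luminescence in GeneBLAzer PPARg UAS-bla HEK293H cells. These cells had been exposed 17 h at 37 C to compounds together with rosiglitazone at 50 nM final, with the beta-lactamase readout taken in the same wells.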
# [15] = qHTS assay for small molecule agonists of the antioxidant response element (ARE) signaling pathway (AID 743202; active means well fitted activation curve with a large enough effect in the signal ratio in the repeat runs, not every such curve was filed as active; the % refers to the signal ratio)
# How it was run: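 After 16 hours of compound treatment at 37 C, HepG2 cells with a stably integrated ARE-driven beta-lactamase reporter were loaded 2 hours at room temperature with LiveBLAzer B/G FRET substrate and fluorescence intensity measured.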
# [16] = qHTS assay for small molecule agonists of the antioxidant response element (ARE) signaling pathway - cell viability counter screen (AID 743203; calls by dose curve; further: nearly all actives have a fitted effect of over 55% in size)
# How it was run: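 Cytotoxicity was tested in parallel with the ARE reporter screen. ARE-bla HepG2 cells were exposed to compounds for 16 hrs, and viability was taken from CellTiter-Glo luminescence.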
# [17] = qHTS assay for small molecule activators of the heat shock response signaling pathway - cell viability counter screen (AID 743209); further: nearly all actives have a fitted effect of over 50% in size
# How it was run: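 Cytotoxicity counter screen run in parallel with the HSE beta-lactamase reporter, using the same wells. HeLa HSE-bla cells received compound for 5 h at 37 C; ATP-based CellTiter-Glo luminescence was measured after 30 min at room temperature.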
# [18] = qHTS assay for small molecule activators of the heat shock response signaling pathway (AID 743210; active means well fitted activation curve with a large enough effect in the signal ratio in the repeat runs, with a control signal flat, not every such curve was filed as active; the % refers to the signal ratio; further: series mostly up to about 63 µM)
# How it was run: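 Compound exposure lasted 5 h at 37 C in HeLa cells carrying a heat-shock-element-driven beta-lactamase reporter. Read-out: fluorescence intensity after 2.5 h room-temperature loading with LiveBLAzer B/G FRET substrate.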
# [19] = molecular target: Estrogen receptor (Homo sapiens) (UniProt P03372); assay: qHTS assay to identify small molecule agonists of the estrogen receptor alpha (ER-alpha) signaling pathway using the BG1 cell line (AID 743079); further: nearly all actives have a fitted effect of over 20% in size
# Aryl hydrocarbon receptor (Homo sapiens), sequence (P35869 whole entry, looked up): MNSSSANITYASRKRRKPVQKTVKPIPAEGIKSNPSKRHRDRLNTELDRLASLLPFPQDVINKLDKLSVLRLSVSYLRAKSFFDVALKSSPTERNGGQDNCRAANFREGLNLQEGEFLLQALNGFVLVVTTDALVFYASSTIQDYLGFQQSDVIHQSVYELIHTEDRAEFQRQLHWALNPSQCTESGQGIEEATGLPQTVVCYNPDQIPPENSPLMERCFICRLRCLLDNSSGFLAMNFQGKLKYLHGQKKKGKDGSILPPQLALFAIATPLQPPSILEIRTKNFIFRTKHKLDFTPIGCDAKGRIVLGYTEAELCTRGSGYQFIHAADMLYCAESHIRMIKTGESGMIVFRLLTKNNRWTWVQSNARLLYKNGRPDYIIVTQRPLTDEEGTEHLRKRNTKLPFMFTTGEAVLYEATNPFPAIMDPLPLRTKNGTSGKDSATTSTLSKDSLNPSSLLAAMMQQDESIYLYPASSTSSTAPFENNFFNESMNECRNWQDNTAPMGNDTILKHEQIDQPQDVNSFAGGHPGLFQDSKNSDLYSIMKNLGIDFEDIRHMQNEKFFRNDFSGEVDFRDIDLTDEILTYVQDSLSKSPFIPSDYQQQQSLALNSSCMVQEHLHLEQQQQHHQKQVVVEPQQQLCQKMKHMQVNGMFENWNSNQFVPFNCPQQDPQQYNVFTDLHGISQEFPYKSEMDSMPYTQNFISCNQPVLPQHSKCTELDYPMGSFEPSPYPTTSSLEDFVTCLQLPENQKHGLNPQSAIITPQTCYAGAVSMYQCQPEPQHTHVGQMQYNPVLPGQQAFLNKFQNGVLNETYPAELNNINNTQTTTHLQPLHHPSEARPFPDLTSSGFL
# Aromatase (Homo sapiens), sequence (P11511 whole entry, looked up): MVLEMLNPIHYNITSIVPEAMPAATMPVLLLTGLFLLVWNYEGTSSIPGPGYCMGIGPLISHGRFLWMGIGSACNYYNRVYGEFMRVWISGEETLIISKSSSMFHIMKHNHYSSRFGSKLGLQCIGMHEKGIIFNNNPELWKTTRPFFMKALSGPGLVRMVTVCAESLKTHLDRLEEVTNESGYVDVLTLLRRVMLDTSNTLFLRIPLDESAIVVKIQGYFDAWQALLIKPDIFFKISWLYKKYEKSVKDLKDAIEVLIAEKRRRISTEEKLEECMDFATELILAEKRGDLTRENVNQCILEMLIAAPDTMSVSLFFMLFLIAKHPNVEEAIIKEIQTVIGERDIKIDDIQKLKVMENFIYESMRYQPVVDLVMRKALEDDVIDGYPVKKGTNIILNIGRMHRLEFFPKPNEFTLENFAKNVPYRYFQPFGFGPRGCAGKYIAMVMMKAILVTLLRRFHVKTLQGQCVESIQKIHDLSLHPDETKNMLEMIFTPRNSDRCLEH
# Estrogen receptor (Homo sapiens), sequence (P03372 whole entry, looked up): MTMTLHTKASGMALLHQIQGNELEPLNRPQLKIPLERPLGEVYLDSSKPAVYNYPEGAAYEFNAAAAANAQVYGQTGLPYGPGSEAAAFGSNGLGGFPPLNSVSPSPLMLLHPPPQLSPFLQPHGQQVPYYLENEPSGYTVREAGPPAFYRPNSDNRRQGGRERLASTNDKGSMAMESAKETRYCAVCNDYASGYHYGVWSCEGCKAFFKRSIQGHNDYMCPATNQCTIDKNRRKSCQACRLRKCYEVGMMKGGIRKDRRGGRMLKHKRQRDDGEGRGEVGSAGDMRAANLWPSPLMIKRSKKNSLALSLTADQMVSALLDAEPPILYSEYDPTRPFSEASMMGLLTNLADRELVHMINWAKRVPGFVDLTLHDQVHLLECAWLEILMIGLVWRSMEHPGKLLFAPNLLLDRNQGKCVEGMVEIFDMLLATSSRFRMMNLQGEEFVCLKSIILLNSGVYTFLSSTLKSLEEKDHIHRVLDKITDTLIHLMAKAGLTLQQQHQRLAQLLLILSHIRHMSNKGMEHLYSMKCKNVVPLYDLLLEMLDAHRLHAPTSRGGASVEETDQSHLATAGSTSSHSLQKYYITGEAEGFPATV
# Peroxisome proliferator-activated receptor gamma (Homo sapiens), sequence (P37231 whole entry, looked up): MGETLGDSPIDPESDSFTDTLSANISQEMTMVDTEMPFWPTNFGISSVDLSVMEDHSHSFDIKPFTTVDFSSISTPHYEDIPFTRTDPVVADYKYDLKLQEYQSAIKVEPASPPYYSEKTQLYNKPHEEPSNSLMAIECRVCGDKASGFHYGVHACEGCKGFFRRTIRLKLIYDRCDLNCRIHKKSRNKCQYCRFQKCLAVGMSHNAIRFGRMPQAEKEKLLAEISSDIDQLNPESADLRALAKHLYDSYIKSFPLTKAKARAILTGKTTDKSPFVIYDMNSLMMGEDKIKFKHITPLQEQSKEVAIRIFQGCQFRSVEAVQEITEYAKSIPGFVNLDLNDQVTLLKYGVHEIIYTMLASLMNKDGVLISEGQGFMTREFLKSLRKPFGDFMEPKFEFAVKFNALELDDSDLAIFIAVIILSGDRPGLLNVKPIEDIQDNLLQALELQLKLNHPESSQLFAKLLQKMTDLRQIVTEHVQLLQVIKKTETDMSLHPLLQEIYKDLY
SMILES,Potency [1],Potency [2],outcome [3],outcome [4],outcome [5],outcome [6],Potency [7],outcome [8],Potency (Aromatase (Homo sapiens)),Potency [9],Potency [10],Potency [11],outcome [12],Potency [13],outcome [14],Potency [15],outcome [16],outcome [17],outcome [18],Potency [19]
CC(=C(CCOC(=O)C(C)C)SSC(CCOC(=O)C(C)C)=C(C)N(C=O)Cc1cnc(C)nc1N)N(C=O)Cc1cnc(C)nc1N,inactive,inactive,inactive,inactive,inactive,inactive,inactive,inactive,inactive,inactive,inactive,inactive,inactive,inactive,inactive,inactive,inactive,inactive,,
Nc1cccc(O)c1,inactive,inactive,inactive,inactive,,inactive,inactive,inactive,inactive,inactive,35.4 µM (active),inactive,inactive,,inactive,,inactive,,inactive,
Cc1ccc2c(c1)OCC(=O)CO2,inactive,inactive,inactive,inactive,inactive,inactive,inactive,inactive,inactive,inactive,inactive,inactive,,inactive,inactive,inactive,inactive,inactive,inactive,
CC(C)CCCC(C)(C)O,inactive,inactive,inactive,inactive,inactive,inactive,inactive,inactive,inactive,inactive,inactive,,,inactive,inactive,inactive,,inactive,,inactive
CC1(C)S[C@@H]2[C@H](N=CN3CCCCCC3)C(=O)N2[C@H]1C(=O)O,inactive,inactive,inactive,,inactive,inactive,inactive,inactive,inactive,inactive,inactive,inactive,inactive,inactive,inactive,inactive,inactive,inactive,inactive,inactive
CCOC(=O)CC(=O)c1ccccc1,inactive,inactive,inactive,inactive,inactive,inactive,inactive,inactive,inactive,inactive,,inactive,inactive,inactive,inactive,inactive,inactive,,,
Nc1ccc2cc(S(=O)(=O)O)cc(O)c2c1,inactive,inactive,inactive,inactive,inactive,inactive,inactive,inactive,inactive,inactive,27.1 µM (active),,inactive,inactive,inactive,,inactive,inactive,inactive,inactive
BrCCCCCBr,inactive,inactive,inactive,inactive,,inactive,inactive,inactive,inactive,inactive,inactive,inactive,inactive,,inactive,,inactive,inactive,,inactive
O=C(/N=N/C(=O)OCc1ccccc1)OCc1ccccc1,inactive,inactive,inactive,inactive,,inactive,,inactive,inactive,inactive,,inactive,inactive,,inactive,inactive,inactive,inactive,,
CN(C)C(=O)CNC(=O)Cc1ccccc1,inactive,inactive,inactive,inactive,inactive,inactive,inactive,,inactive,inactive,inactive,inactive,inactive,inactive,inactive,inactive,,inactive,,inactive
Oc1cn2c(n1)Nc1ccc(Cl)c(Cl)c1C2,inactive,inactive,inactive,inactive,inactive,inactive,inactive,inactive,inactive,inactive,23.7 µM (active) and inactive,,inactive,,inactive,,,inactive,,inactive
COc1cc(NS(=O)(=O)c2ccc(N)cc2)nc(OC)n1,inactive,inactive,inactive,inactive,inactive,inactive,,inactive,inactive,inactive,inactive,inactive,,inactive,inactive,,inactive,inactive,inactive,inactive
COc1ccc2c(c1)C(=O)N(CCc1ccc(S(=O)(=O)NC(=O)NC3CCCCC3)cc1)C(=O)C2(C)C,inactive,inactive,inactive,,inactive,inactive,inactive,,inactive,inactive,inactive,inactive,inactive,,inactive,,inactive,inactive,,inactive
C=COCCOCCOCCOC=C,inactive,inactive,inactive,,inactive,,,inactive,inactive,inactive,inactive,inactive,inactive,inactive,inactive,inactive,inactive,inactive,,
